High-throughput results from PubChem.
This is a sample that favours compounds with a hit; in the whole collection about 3.3% have one here.
Rpn11 inh – Rpn11 (PSMD14) deubiquitinase inhibitors, primary screen, biochemical, fluorescence polarization, uHTS. 0.59% of 360,000 active. inhibition, % at 20 µM. human 26S proteasome, Ub4-pepOG fluorescence polarization; 20S core pre-blocked with epoxomicin. 26S proteasome non-ATPase regulatory subunit 14 (Homo sapiens), O00487;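 active = inhibition at 20 µM, scaled to each plate's controls, above about 33%, limit read from the data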
TPT1 inhibitor – Candida albicans TPT1 enzyme inhibitors, primary screen, biochemical, fluorescence polarization | recombinant caTPT1, FP RNA substrate dephosphorylation | 0.81% of 300,000 active | inhibition, % at 5 µM | tRNA 2'-phosphotransferase TPT1 (Candida albicans SC5314) | AID 1962, 2009;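 active = inhibition above the mean of all tested compounds plus 3 SD, set per screening campaign, cut at about 24% in these data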
CendR NRP1 mod – modulators of CendR peptide binding to NRP-1, primary screen, biochemical, fluorescence polarization, uHTS | FAM-RPARPAR peptide binding to NRP-1 | Neuropilin-1 (Homo sapiens), O14786 | 0.85% of 360,000 active | AID 602438, 2012 | inhibition, % at 25 µM;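 active = inhibition or corrected inhibition above about 18%, plus a signal ratio from 0.5 to 1.5, limit read from the data, passing the limit was not always enough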
Target sequence (O14786 whole entry, looked up): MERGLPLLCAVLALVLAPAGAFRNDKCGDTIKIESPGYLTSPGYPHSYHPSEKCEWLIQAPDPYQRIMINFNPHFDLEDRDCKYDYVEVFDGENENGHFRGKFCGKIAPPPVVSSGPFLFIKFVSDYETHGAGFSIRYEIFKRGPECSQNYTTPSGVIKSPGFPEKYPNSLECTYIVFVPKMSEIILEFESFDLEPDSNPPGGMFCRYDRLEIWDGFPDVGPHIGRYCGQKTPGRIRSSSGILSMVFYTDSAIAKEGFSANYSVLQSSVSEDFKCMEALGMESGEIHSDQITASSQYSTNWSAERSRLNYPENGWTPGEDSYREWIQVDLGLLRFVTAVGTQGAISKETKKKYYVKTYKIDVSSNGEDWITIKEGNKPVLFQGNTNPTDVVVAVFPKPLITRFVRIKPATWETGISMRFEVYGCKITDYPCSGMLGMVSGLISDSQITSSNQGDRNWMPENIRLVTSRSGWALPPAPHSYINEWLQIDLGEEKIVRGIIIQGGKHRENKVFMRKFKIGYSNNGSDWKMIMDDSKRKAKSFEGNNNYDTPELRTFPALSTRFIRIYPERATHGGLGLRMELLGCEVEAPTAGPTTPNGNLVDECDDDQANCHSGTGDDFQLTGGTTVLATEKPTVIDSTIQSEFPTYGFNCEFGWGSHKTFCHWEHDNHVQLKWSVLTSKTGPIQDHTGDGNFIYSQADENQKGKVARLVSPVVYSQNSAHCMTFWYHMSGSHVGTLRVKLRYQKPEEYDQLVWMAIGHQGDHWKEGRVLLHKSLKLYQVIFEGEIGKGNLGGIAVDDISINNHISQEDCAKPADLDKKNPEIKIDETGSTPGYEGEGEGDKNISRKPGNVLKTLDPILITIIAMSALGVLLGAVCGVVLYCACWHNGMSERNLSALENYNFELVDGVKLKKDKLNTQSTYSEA
PHOSPHO1 inh – PubChem AID 1565 | Phosphoethanolamine/phosphocholine phosphatase (Homo sapiens), Q8TCT1 | recombinant PHOSPHO1, absorbance phosphatase assay | inhibition, % at 13.3 µM | 1.1% of 290,000 active; in the data active = inhibition above about 60%
HNF4A DNA FP – change in binding of human HNF4A to DNA, primary screen, biochemical, fluorescence polarization, FITC-DNA; Hepatocyte nuclear factor 4-alpha (Homo sapiens), P41235; AID 1224865, 2016; 1 h; 0.3% of 360,000 active; activity change, % at 10 µM; in the data active = activity change above about 30%, passing the limit was not always enough
Fh CTSL1 inh – Fasciola hepatica cathepsin L1 inhibitors, primary screen, counter-screen for PFM18AAP inhibitor project, biochemical, QFRET, fluorogenic peptide substrate. recombinant F. hepatica cathepsin L1, Z-Leu-Arg-MCA fluorescence. 0.49% of 300,000 active. inhibition, % at 5.96 µM. AID 1906, 2009;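 active = inhibition above the mean of all tested compounds plus 3 SD, set per screening campaign, cut at about 17% in these data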
Each line names hits and unclear results; the compound was inactive in the other large screens; ! = not confirmed by another sample.

COc1ccc(C(=O)O)cc1OC	none (no result: TPT1 inhibitor, PHOSPHO1 inh, Fh CTSL1 inh)
CCn1nc(/C=C/c2ccccc2)nc2c(=O)n(C)c(=O)nc1-2	CendR NRP1 mod 27, HNF4A DNA FP 107 (no result: TPT1 inhibitor, Fh CTSL1 inh)
CCOC(=O)c1nsnc1NCCCl	CendR NRP1 mod 22
CCOc1ccc(C(C)=O)cc1Cn1ccsc1=N	none (no result: TPT1 inhibitor, Fh CTSL1 inh)
CC1C2Cc3ccc(O)cc3[C@]1(C)CCN2CCc1ccccc1 (some centres not stated)	none (no result: TPT1 inhibitor, PHOSPHO1 inh, Fh CTSL1 inh)
O=C(c1ccc(F)c([N+](=O)[O-])c1)N1CC2CC(C1)c1cccc(=O)n1C2 (configuration not stated)	none
C[C@@H]1CN([C@@H](C)CO)C(=O)CCCn2cc(nn2)CO[C@H]1CN(C)C(=O)Oc1cccc2ccccc12	none (no result: TPT1 inhibitor, PHOSPHO1 inh, Fh CTSL1 inh)
O=C1NC(=S)N(Cc2ccco2)C(=O)/C1=C\c1cccs1	PHOSPHO1 inh 77 (no result: Rpn11 inh, TPT1 inhibitor, CendR NRP1 mod, HNF4A DNA FP, Fh CTSL1 inh)
Oc1ccccc1/C=N/NP(=S)(c1ccccc1)c1ccccc1	none
Cc1ccc(S(=O)(=O)N[C@@H](CCCCN)C(=O)CCl)cc1	Fh CTSL1 inh 85 (no result: PHOSPHO1 inh)
CC1=C[C@@H]2c3cccc4[nH]cc(c34)C[C@H]2N(C)C1	CendR NRP1 mod 44
O=C1NC(=O)[C@]2(Cc3ccccc3N3CCN(c4ccccc4)CC32)C(=O)N1Cc1ccccc1 (some centres not stated)	PHOSPHO1 inh 72
COc1ccc(S(=O)(=O)N2Cc3ccccc3-n3nncc3C2)cc1	none (no result: TPT1 inhibitor, PHOSPHO1 inh, Fh CTSL1 inh)
CCOc1cc2c(cc1OCC)-n1cccc1C(c1ccccc1F)NC2 (configuration not stated)	none
O=C([O-])c1ccc(-[n+]2c(-c3ccccc3)cc(-c3ccccc3)cc2-c2ccccc2)cc1	none (no result: PHOSPHO1 inh)
O=C1NC(=O)N(c2ccccc2F)C(=O)/C1=C/c1ccc(Sc2nc3ccccc3[nH]2)o1	Rpn11 inh 83
N[C@@H](Cc1c[nH]c2ccccc12)c1nnc(SCc2ccccc2)o1	none
Cc1ccc(S(=O)(=O)N(c2cc(Cl)c(O)c(Cl)c2)P(=O)(OC(C)C)OC(C)C)cc1	none
C[C@]12CCC3C(CC[C@H]4C[C@@H](O)CC[C@]34C)C1=CC[C@@H]2O (some centres not stated)	none (no result: TPT1 inhibitor, PHOSPHO1 inh, Fh CTSL1 inh)
CN(c1ccccc1)P(=O)(N1CC1)N1CC1	none (no result: TPT1 inhibitor, PHOSPHO1 inh, Fh CTSL1 inh)
C#C[C@@]1(O)CCC2C3CCC4=C/C(=N/OCC(=O)NC(C(=O)NC(CC(C)C)C(=O)O)C(C)C)CC[C@]4(C)C3CC[C@@]21C (some centres not stated)	none (no result: TPT1 inhibitor, Fh CTSL1 inh)
CCOC(=O)C(NC(=O)CCl)(Nc1ccc(C(O)(C(=O)OCC)C(F)(F)F)cc1)C(F)(F)F (configuration not stated)	Fh CTSL1 inh 35
O=S(=O)(c1ccc(F)cc1)N1CCCCC1c1cccnc1 (configuration not stated)	none
Oc1ccc(/C=N/NP(=S)(c2ccccc2)c2ccccc2)c(O)c1O	PHOSPHO1 inh 84
O=S(=O)(c1cc(Cl)cc(Cl)c1)N1Cc2cc(N3CCOCC3)ccc2-n2nncc2C1	none (no result: TPT1 inhibitor, PHOSPHO1 inh, Fh CTSL1 inh)
O=C1C=CC(=O)C2C1C1(Cl)C(Cl)=C(Cl)C2(Cl)C1(Cl)Cl (configuration not stated)	CendR NRP1 mod 26 (no result: TPT1 inhibitor, PHOSPHO1 inh, Fh CTSL1 inh)
Brc1ccc2c(c1)C(OC1CN3CCC1CC3)c1ccccc1CS2 (configuration not stated)	none
Cc1ccc(S(=O)(=O)N2Cc3cc(-c4ccccc4)ccc3-n3nncc3C2)cc1	HNF4A DNA FP 48 (no result: TPT1 inhibitor, PHOSPHO1 inh, Fh CTSL1 inh)
S=C(c1ccc(Cl)cc1)N1CCOCC1	PHOSPHO1 inh 62
COC(=O)C1=C(c2ccc(OCc3ccccc3)c(F)c2)C[C@@H]2CC[C@H]1N2C	none (no result: TPT1 inhibitor, PHOSPHO1 inh, Fh CTSL1 inh)
CCCCC1(CCO)C(=O)NC(=S)NC1=O	none (no result: TPT1 inhibitor, PHOSPHO1 inh, Fh CTSL1 inh)
COc1cccc(C(c2nnnn2-c2c(C)cccc2C)N2CCC(n3c(=O)[nH]c4ccccc43)CC2)c1OC (configuration not stated)	none (no result: TPT1 inhibitor, PHOSPHO1 inh, Fh CTSL1 inh)
Cc1ccc(/C=C2\C(=O)NC(=S)N(c3ccccc3F)C2=O)s1	none
CCn1nc(-c2cccs2)nc2c(=O)n(C)c(=O)nc1-2	CendR NRP1 mod 30, HNF4A DNA FP 100 (no result: TPT1 inhibitor, Fh CTSL1 inh)
O=P(O)(O)CN1CCNCCN(CP(=O)(O)O)CCNCC1	CendR NRP1 mod 30 (no result: TPT1 inhibitor, PHOSPHO1 inh, Fh CTSL1 inh)
COC(=O)C1=C(c2ccc(C(C)=O)cc2)C[C@@H]2CC[C@H]1N2C(=O)NCc1ccc2c(c1)OCO2	CendR NRP1 mod 21 (no result: TPT1 inhibitor, PHOSPHO1 inh, Fh CTSL1 inh)
Cc1cccnc1-n1c(-c2ccco2)nc2ccccc2c1=O	none
CCOC(=O)Cn1cc([N+](=O)[O-])nc1[N+](=O)[O-]	Fh CTSL1 inh 18
O=C1NC(=O)N(c2ccccc2)C(=O)/C1=C/c1ccc(Sc2ccccc2)o1	none
CN1C(=O)NC(=O)[C@]2(Cc3ccccc3N3CCN(c4ccccc4)CC32)C1=O (some centres not stated)	PHOSPHO1 inh 65
CCCCC1(CN2CCCC2=O)C(=O)NC(=O)NC1=O	CendR NRP1 mod 23
CCN(CC)C(=O)c1ccc(NC(=O)COc2ccc(-c3nn(C)c(=O)c4ccccc34)cc2)cc1	none
C[C@]12CC[C@H](O)CC1=CC(=O)C1C2CC[C@]2(C)C(=O)[C@H](O)CC12 (some centres not stated)	CendR NRP1 mod 19 (no result: TPT1 inhibitor, PHOSPHO1 inh, Fh CTSL1 inh)
C[C@@H]1O[C@@H](O[C@@H]2C=C3CCC4C(CC[C@]5(C)[C@@H](c6ccc(=O)oc6)CC[C@]45O)[C@@]3(C)CC2)[C@H](O)[C@H](O)[C@H]1O (some centres not stated)	Fh CTSL1 inh 25 (no result: PHOSPHO1 inh)
CCOC(=O)CNC(=O)N1Cc2cc(-c3ccc(OC)cc3)ccc2-n2nncc2C1	none (no result: TPT1 inhibitor, PHOSPHO1 inh, Fh CTSL1 inh)
COCCCNC(=O)Cn1cc(/C=C2\C(=O)NC(=O)N(c3ccccc3F)C2=O)c2ccccc21	HNF4A DNA FP 57
Cn1ccnc1P(=S)(c1nccn1C)c1nccn1C	none
CC(C)CC(C)N (configuration not stated)	none (no result: TPT1 inhibitor, PHOSPHO1 inh, Fh CTSL1 inh)
NCCc1cc(O)c(O)cc1O	none (no result: TPT1 inhibitor, PHOSPHO1 inh, Fh CTSL1 inh)
C=CCn1c(O)c(/C(C)=N/N2CCCCCC2)c(=O)[nH]c1=O	none
CCC(COC(=O)c1cc(OC)c(OC)c(OC)c1)(c1ccccc1)N(C)C (configuration not stated)	CendR NRP1 mod 23!
FC(F)(F)c1ccccc1CNCCc1c[nH]c2ccccc12	none
Cc1cc(Cl)ccc1OCC(=O)N1CCN(C)CC1	CendR NRP1 mod 23
